Data taken from the supplement of paper PMC12669032.
Unmarked numbers belong to inactive results.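 The calls were made as follows: active = AUC reduced over 20% with Padj below 0.05 in at least 2 of 3 replicates; inactive = otherwise.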

Assays:
Assay in all cases: growth AUC relative to DMSO control (median of replicates) (fraction); higher = more growth (less inhibition), active = hit call of the paper
Conditions in all cases: 20 µM; 24 h
Akkermansia muciniphila = test system: Akkermansia muciniphila
In short: (§1)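 Gut bacterial monocultures were grown anaerobically at 37 °C in mGAM from a starting OD600 of 0.05 with 20 µM compound (1% DMSO), in round-bottom 96-well plates under pierced gas-permeable seals, and OD600 was read hourly for 24 h. With the minimum OD set to 0, area under the growth curve was normalised to the plate median of solvent-only wells, or to row and column medians on the industrial chemical plate. Each value is the median of three biological replicates grown on separate days.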

Bacteroides caccae = test system: Bacteroides caccae
In short: as §1

Bacteroides clarus = test system: Bacteroides clarus
In short: as §1

Bacteroides dorei = test system: Bacteroides dorei
In short: as §1

Bacteroides stercoris = test system: Bacteroides stercoris
In short: as §1

[1] = test system: Bacteroides thetaiotaomicron
In short: as §1

Bacteroides uniformis = test system: Bacteroides uniformis
In short: as §1

[2] = test system: Bifidobacterium longum subsp. longum
In short: as §1

Clostridium difficile = test system: Clostridium difficile
In short: as §1

Collinsella aerofaciens = test system: Collinsella aerofaciens
In short: as §1

Coprococcus comes = test system: Coprococcus comes
In short: as §1

Escherichia coli ED1a = test system: Escherichia coli ED1a
In short: as §1

Escherichia coli IAI1 = test system: Escherichia coli IAI1
In short: as §1

Eubacterium rectale = test system: Eubacterium rectale
In short: as §1

[3] = test system: Fusobacterium nucleatum subsp. animalis
In short: as §1

Lactobacillus gasseri = test system: Lactobacillus gasseri
In short: as §1

Lactobacillus paracasei = test system: Lactobacillus paracasei
In short: as §1

Odoribacter splanchnicus = test system: Odoribacter splanchnicus
In short: as §1

[4] = test system: Parabacteroides distasonis
In short: as §1

Parabacteroides merdae = test system: Parabacteroides merdae
In short: as §1

Structure (SMILES) | growth AUC (Akkermansia muciniphila) | growth AUC (Bacteroides caccae) | growth AUC (Bacteroides clarus) | growth AUC (Bacteroides dorei) | growth AUC (Bacteroides stercoris) | growth AUC [1] | growth AUC (Bacteroides uniformis) | growth AUC [2] | growth AUC (Clostridium difficile) | growth AUC (Collinsella aerofaciens) | growth AUC (Coprococcus comes) | growth AUC (Escherichia coli ED1a) | growth AUC (Escherichia coli IAI1) | growth AUC (Eubacterium rectale) | growth AUC [3] | growth AUC (Lactobacillus gasseri) | growth AUC (Lactobacillus paracasei) | growth AUC (Odoribacter splanchnicus) | growth AUC [4] | growth AUC (Parabacteroides merdae)
CCOC(=O)C(C)Oc1ccc(Oc2nc3ccc(Cl)cc3o2)cc1 (racemic) | 1.1 | 0.973 | 0.96 | 0.94 | 0.898 | 0.971 | 0.981 | 0.989 | 1.01 | 0.947 | 0.993 | 0.967 | 0.949 | 0.987 | 0.929 | 0.91 | 0.97 | 1.01 | 0.824 | 0.969
CCSC(=O)N(CC)CC | 1.01 | 0.998 | 0.991 | 1.01 | 1.1 | 1.03 | 1.01 | 0.929 | 0.982 | 0.982 | 1.04 | 1 | 0.994 | 1 | 1.02 | 0.988 | 0.983 | 0.915 | 1.01 | 0.981
COC(=O)c1ccc(I)cc1S(=O)(=O)[N-]C(=O)Nc1nc(C)nc(OC)n1.[Na+] | 1.25 | 0.901 | 0.992 | 0.933 | 1.01 | 1.06 | 0.941 | 1.01 | 0.991 | 0.977 | 0.947 | 1.02 | 0.948 | 1.07 | 1.14 | 0.919 | 0.969 | 1.07 | 0.95 | 1.01
CN(C)C(=O)Nc1ccccc1 | 0.854 | 1.03 | 0.981 | 1 | 1.07 | 0.994 | 0.978 | 1.01 | 1.01 | 0.984 | 0.965 | 0.951 | 0.978 | 0.978 | 0.961 | 1.03 | 0.949 | 1.04 | 1.05 | 1.02
CS(=O)(=O)c1ccc(C(=O)O)c(N)c1 | 1.13 | 0.993 | 1.01 | 1.02 | 1.03 | 0.994 | 1.03 | 1 | 1.03 | 1.03 | 1.05 | 1.02 | 1.01 | 1.05 | 1.08 | 1.13 | 1 | 1.02 | 1.04 | 1.01
CCCCCC(C)OC(=O)COc1ccc(Cl)c2cccnc12 (stereo not given) | 1.01 | 0.887 | 0.956 | 0.945 | 1.03 | 0.889 | 0.915 | 0.953 | 0.934 | 0.853 | 0.795 (active) | 0.933 | 0.989 | 0.177 (active) | 1.01 | 0.865 | 0.925 | 1 | 0.741 (active) | 0.943
Oc1c(Cl)cc(Cl)c(Cl)c1Cc1c(O)c(Cl)cc(Cl)c1Cl | 0.193 (active) | 0.0131 (active) | 0.0212 (active) | 0.0142 (active) | 0.00917 (active) | 0.00403 (active) | 0.0126 (active) | 0.0988 (active) | 0.0083 (active) | 0.0126 (active) | 0.19 (active) | 0.867 | 0.856 | 0.0106 (active) | 0.078 (active) | 0.037 (active) | 0.0796 (active) | 0.018 (active) | 0.026 (active) | 0.0156 (active)
CC(C)(C)[C@@H](O)[C@@H](Cc1ccc(Cl)cc1)n1cncn1 (mixture of isomers) | 1.1 | 0.942 | 0.98 | 0.909 | 0.933 | 0.993 | 0.966 | 1.09 | 0.938 | 0.967 | 0.994 | 1 | 0.986 | 1.02 | 0.975 | 0.913 | 0.954 | 1.13 | 0.983 | 0.911
COC(=O)c1cccc(C)c1S(=O)(=O)NC(=O)Nc1nc(OCC(F)(F)F)nc(N(C)C)n1 | 0.973 | 0.963 | 0.995 | 1.01 | 1.01 | 0.985 | 0.981 | 0.992 | 0.987 | 1.01 | 0.967 | 0.992 | 0.997 | 0.963 | 0.956 | 1.05 | 0.936 | 0.997 | 1.02 | 0.99
C=O | 0.996 | 1.01 | 0.982 | 1.02 | 1.03 | 0.972 | 0.988 | 0.984 | 0.968 | 1.04 | 0.998 | 1.03 | 0.999 | 0.921 | 1 | 1.04 | 1.06 | 1.03 | 1.03 | 1.03
COc1ccccc1C(=O)NS(=O)(=O)c1ccc(C(=O)NC2CC2)cc1 | 0.895 | 1.01 | 0.994 | 1 | 1.03 | 0.954 | 0.999 | 0.954 | 0.985 | 1.02 | 0.995 | 1.03 | 1.02 | 0.97 | 1.01 | 1.21 | 1 | 0.989 | 1.03 | 1.01
Cc1cc(C)cc(O)c1 | 0.865 | 1.04 | 0.983 | 1.01 | 1 | 1.01 | 1 | 0.906 | 1.03 | 1.02 | 1.02 | 0.953 | 0.984 | 0.95 | 0.923 | 1.01 | 0.958 | 0.988 | 1.01 | 0.988
CCNc1nc(N)[nH]c(=O)n1 | 1.01 | 1.01 | 0.998 | 1.01 | 1.03 | 0.998 | 1.02 | 0.986 | 0.999 | 1.04 | 1.02 | 0.991 | 1 | 0.995 | 0.953 | 1.01 | 1.02 | 1.01 | 1.04 | 0.995
COc1cc(OC)nc(NC(=O)NS(=O)(=O)N(C)S(C)(=O)=O)n1 | 0.951 | 1.03 | 1.05 | 1.01 | 1.06 | 0.982 | 0.98 | 0.945 | 0.907 | 1.04 | 1 | 1.02 | 1.01 | 1.04 | 1.01 | 1.06 | 1.04 | 1.06 | 1.01 | 0.983
CCCOC(=O)c1ccc(C(=O)OCCC)nc1 | 1.06 | 1.01 | 0.99 | 1.04 | 0.94 | 1.02 | 0.99 | 1.05 | 0.99 | 0.967 | 1.05 | 1 | 1 | 1.03 | 0.944 | 0.966 | 0.861 | 1.07 | 1 | 0.986
